A short description of assay [1]: qHTS assay to identify small molecule agonists of H2AX (AID 1224845; active = well fitted activation curve with a large enough effect in the signal ratio in the repeat runs, not every such curve was filed as active; the % refers to the signal ratio; also: potency is read from the fitted curve at half-maximal effect). In a few lines:
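Wild-type CHO-K1 cells plated overnight, then exposed 3 hr at 37C to compounds at 15 concentrations (0.76% DMSO). Lysed, then HTRF anti-pH2AX(S139)-cryptate/anti-H2AX-d2 detection after 24 hr at room temperature; emissions 665 and 620 nm.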
Background: qHTS replaces the single test concentration by a dilution series.

Assay [2] can be described thus: qHTS assay to identify small molecule agonists of H2AX - cell viability counter screen (AID 1224847; calls by dose curve; also: nearly all actives have a fitted effect of over 30% in size; also: potency is read from the fitted curve at half-maximal effect). Put shortly: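 Wild-type CHO-K1 cells (10% FBS medium) were plated overnight at 37C, exposed to compounds at 15 concentrations for 3 hr at 37C (0.76% DMSO final), and viability was read as CellTiter-Glo luminescence after 30 min at room temperature.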
The nature of assay [3]: qHTS assay to identify small molecule antagonists of the estrogen related receptor (ERR) signaling pathway from Tox21 library (AID 1224848). Also: nearly all actives have a fitted effect of over 50% in size. Also: potency is read from the fitted curve at half-maximal effect. In a few lines:
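Cells: ERR line, 2,000/well; 6 h preincubation 37 C/5% CO2. Cpd in DMSO via pin tool; 18 h, 37 C. ONE-Glo, 30 min RT, luminescence.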

Assay [4] can be described thus: qHTS assay to identify small molecule agonists of the estrogen related receptor (ERR) signaling pathway from Tox21 library (AID 1224849; calls by dose curve; also: nearly all actives have a fitted effect of over 15% in size). As to conditions: ERR reporter cell line, ONE-Glo luciferase, 18 h; at 92.4 µM (top of the series) unless noted. In a few lines: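 ERR cells, 6 h pre-incubation 37 C/5% CO2; cpd in DMSO pinned; 18 h 37 C; ONE-Glo added, 30 min RT; luminescence read. Agonist mode, qHTS.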

The nature of assay [5]: qHTS RealTime-Glo MT Cell Viability Assay in HepG2 cells - 24 hour (AID 1224867). Also: nearly all actives have a fitted effect of over 50% in size. Also: potency is read from the fitted curve at half-maximal effect. Put shortly:
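HepG2 cells (600/well) were dispensed with RealTime-Glo reagents, incubated 5 h at 37 °C, then treated with compounds in DMSO for up to 40 h. Nonlytic NanoLuc luminescence reflecting viable cells was read at each stated time point.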

Assay [6] can be described thus: qHTS RealTime-Glo MT Cell Viability Assay in HEK293 cells - 32 hour (AID 1224868). Also: nearly all actives have a fitted effect of over 50% in size. Also: potency is read from the fitted curve at half-maximal effect. In a few lines: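 HEK293 cells seeded with NanoLuc/prosubstrate reagent, rested 5 h at 37 C, then dosed and kept at 37 C up to 40 h. Nonlytic real-time luminescence from viable cells read at 0, 8, 16, 24, 32 and 40 h.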
The nature of assay [7]: A CellTox Green Cytotoxicity Assay to monitor cytotoxicity in HEK293 cells - 0 hour (AID 1224869). Also: nearly all actives have a fitted effect of over 50% in size. Also: potency is read from the fitted curve at half-maximal effect. In a few lines: (§1)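 Nonlytic real-time cytotoxicity: HEK293 + CellTox Green reagent plated, 5 h preincubation, pintool compound addition (23 nL in DMSO), 37 C for 40 h, fluorescence measured at successive time points.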
Assay [8] in a line: qHTS RealTime-Glo MT Cell Viability Assay in HepG2 cells - 40 hour (AID 1224870). Also: nearly all actives have a fitted effect of over 50% in size. Also: potency is read from the fitted curve at half-maximal effect. Put shortly:
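HepG2 cells mixed with RealTime-Glo MT reagents (NanoLuc plus cell-permeant prosubstrate) were seeded at 600 cells/well, incubated 5 h at 37 C/5% CO2, then pinned with compounds in DMSO; nonlytic luminescence tracked viability during 40 h treatment.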

Assay [9] can be described thus: A CellTox Green Cytotoxicity Assay to monitor cytotoxicity in HEK293 cells - 40 hour (AID 1224871). Also: nearly all actives have a fitted effect of over 45% in size. Also: potency is read from the fitted curve at half-maximal effect. In a few lines: as §1

Values joined by “and” are separate entries in the source; they are usually repeats but may differ in a detail not shown here. Equal values may be shown once. Unmarked numbers belong to inactive results. Inconclusive results are not listed. Active and inactive are the calls of the source. Unless noted, calls follow the shape of the dose curve; as a rule, active = well fitted curve in the direction sought with a large enough effect in the repeat runs; inconclusive = weak or mixed curves; inactive = no such curve, though single readings can be large; an effect the other way counts as inactive or inconclusive.
% is scaled to controls: 0 for no effect and ±100 for the full control effect.

In the case of `CSc1ccc(/C=C2/C(C)=C(CC(=O)O)c3cc(F)ccc32)cc1`, the Potency result in assay [1], in assay [2], in [3], in assay [5], in assay [6] and in assay [7] was “inactive” in each case. Further, the Potency entry in assay [8] and in assay [9] was “inactive” throughout. Besides, the activity change, positive = activation in assay [4] is -7.17% [at 42.5 µM].

For the compound `CN(C)[C@@H]1C(=O)C(C(N)=O)=C(O)[C@@]2(O)C(=O)C3=C(O)c4c(O)ccc(Cl)c4[C@@H](O)[C@H]3C[C@@H]12`, the Potency result in [1], in [2], in assay [3], in assay [5], in assay [6] and in [7] was “inactive” throughout. Moreover, the Potency result in assay [8] and in assay [9] was “inactive” each time. Further, the activity change, positive = activation in [4] was -10.9% [at 42.5 µM].

Consider `CCCCCCCCCCCCCCCCCC[N+](C)(C)Cc1ccccc1`, for which the Potency result in [1] and in assay [7] was “inactive” each time. The Potency in [2] is 45.4 µM (active); in [3], 19.5 µM (active); in [5], 49.5 µM (active); in [6] it was 2.78 µM (active); in assay [8], 22.1 µM (active); in assay [9] it was 19.7 µM (active). Besides, the activity change, positive = activation in [4] was -81%.

Consider `Cn1cc(C(=O)[C@@H]2CCc3nc[nH]c3C2)c2ccccc21`, for which the Potency result in [1], in [2], in [3], in assay [5], in assay [7] and in assay [8] was “inactive” throughout. Moreover, in assay [9], the Potency result was “inactive”. The activity change, positive = activation in [4] is -13.3% [at 42.5 µM].

In the case of `Oc1cccc2cc3cccc(O)c3c(O)c12`, the Potency entry in assay [1], in [2], in [5], in assay [6], in [7] and in [8] was “inactive” in each case. Also, the Potency result in [9] is “inactive”.

Consider `CC[C@@]1(O)C(=O)OCc2c1cc1n(c2=O)Cc2cc3c(CN(C)C)c(O)ccc3nc2-1`, for which the Potency is 1.39 µM (active) in [1]; 1.19 µM (active) in assay [3]; 0.0674 µM (active) in assay [6]; 23.9 µM (active) in assay [7]; 5.35 µM (active) in assay [8]; 21.3 µM (active) in [9]. The Potency entry in assay [2] is “inactive”. Also, in assay [4], the activity change, positive = activation was -50.2% [at 42.5 µM].

`CCCCC(CC)COP(=O)(O)OCC(CC)CCCC` (centres undefined): the Potency entry in [1], in assay [2], in assay [5], in assay [7] and in assay [8] was “inactive” throughout. The Potency is 30.7 µM (active) and 27.3 µM (active) in assay [3]; 43.6 µM (active) in [9]. Further, in [4], the activity change, positive = activation was -51.6% and -55.8%.

Consider `Clc1ccc2n[nH]nc2c1`, for which the Potency entry in assay [1], in [2], in assay [5], in assay [6], in [7] and in [8] was “inactive” throughout. Also, the Potency entry in assay [9] is “inactive”.

For the compound `C[C@]12CCC(=O)C=C1CC[C@@H]1[C@@H]2[C@@H](O)C[C@@]2(C)[C@H]1CC[C@]2(O)C(=O)COC(=O)CCC(=O)O`, the Potency result in assay [1], in assay [2], in assay [5], in [6], in assay [7] and in assay [8] was “inactive” throughout. Besides, the Potency entry in assay [9] was “inactive”.

As for `Nc1nc2ccccc2n1Cc1ccc(F)cc1`, the Potency entry in [1], in [2], in assay [5], in assay [7], in assay [8] and in [9] was “inactive” throughout. In addition, in [4], the activity change, positive = activation is -28.8% [at 42.5 µM].

For the compound `CCOC(=O)O[C@H](C)OC(=O)c1ccc2c(c1)cc(C(=O)NC1CCN(C(C)C)CC1)n2Cc1cc(-c2ccc(Cl)s2)on1`, the Potency in assay [1] was 42 µM (active); in [2], 37.5 µM (active); in assay [5], 11.5 µM (active); in assay [6], 11.5 µM (active); in [8], 10.2 µM (active); in assay [9], 18.2 µM (active). Moreover, in [7], the Potency entry was “inactive”.

In the case of `C[C@@H]1C[C@H]2[C@@H]3CCC4=CC(=O)C=C[C@]4(C)[C@@]3(Cl)[C@@H](O)C[C@]2(C)[C@@]1(OC(=O)c1ccco1)C(=O)CCl`, the Potency entry in assay [1], in [2], in assay [6], in [7] and in assay [9] was “inactive” each time. Further, the Potency in [3] was 13.3 µM (active). Further, in assay [4], the activity change, positive = activation was -51.1% [at 42.5 µM].

Regarding `Cc1cc(C2CCCCC2)n(O)c(=O)c1`, the results for the Potency in assay [1] and in assay [6] were 9.82 µM (active) and 1.69 µM (active), respectively. The Potency result in assay [2], in assay [5], in [7] and in assay [8] was “inactive” each time.

Take `N#CSc1ccc(N)c([N+](=O)[O-])c1`: the Potency result in [1], in assay [2], in [7] and in assay [8] was “inactive” throughout. For the same compound, the Potency was 43.5 µM (active) in assay [3] and 49.3 µM (active) in [6]. Also, in assay [4], the activity change, positive = activation is -63.3%.

As for `CSc1ccc(C(=O)c2[nH]c(=O)[nH]c2C)cc1`, the Potency entry in assay [1], in assay [2], in [3], in [5], in assay [6] and in [7] was “inactive” each time. The Potency entry in assay [8] and in [9] was “inactive” each time.

The record behind these values is PubChem BioAssay (Tox21).
